# TDP1 cell noCPT = qHTS for Inhibitors of human tyrosyl-DNA phosphodiesterase 1 (TDP1): qHTS in cells in absence of CPT; Potency, µM (top dose mostly 46.2 µM), without a hit: at the highest dose activity change, negative = growth inhibition, usual class: inhibitors; actives 15% (n = 420,000); DT40 Tdp1-/- hTDP1 cells, no CPT, ATP luminescence, 48 h; also: potency is read from the fitted curve at half-maximal effect; nearly all actives have a fitted effect of over 55% in size
#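 Growth kinetics read by CellTiter-Glo luminescence after ≥48 hr at 37 °C. Cells: DT40 Tdp1-/- stably carrying human TDP1, 400 per well, compound exposure in the absence of CPT (DMSO vehicle).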
# IL-1B inflam inh = blocks inflammasome-driven IL-1 beta release | activity change, % at 57.5 µM | THP-1 LPS/ATP IL-1B secretion, AlphaLISA, 16 h; active compounds read low | actives 4.7% (n = 360,000); in the data active = activity change below about -50%; inconclusive = mostly about -30% to -49%
#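 THP-1 cells pretreated 1 hr with compounds (up to 57.5 uM final), then stimulated with LPS (250 ng/mL final) plus ATP (1.25 mM final); secreted IL-1B measured by AlphaLISA after 16 hr, decreased signal indicating inhibition.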
# DT40 TDP1 CPT = growth inhibition of DT40 Tdp1-/-;hTDP1 cells with camptothecin (screen for TDP1 inhibitors) | chicken DT40 Tdp1-/-;hTDP1 cells + 20 nM CPT, ATP luminescence, 48 h | Potency, µM (top dose mostly 46.2 µM), without a hit: at the top dose activity change, negative = growth inhibition, hits mostly inhibitors | actives 12% (n = 420,000) | AID 686979; also: potency is read from the fitted curve at half-maximal effect; nearly all actives have a fitted effect of over 55% in size
#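 Cell growth measured by CellTiter-Glo luminescence after a minimum 48 h, 37 C compound exposure with 20 nM CPT in Tdp1-knockout DT40 cells stably expressing hTDP1, seeded 400/well; qHTS titration format.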
# HT1080-NT tox = kills 2HG-producing HT-1080-NT fibrosarcoma cells. AID 686970. Potency, µM (doses to about 46.1 µM), for inactives: at the highest dose activity, negative = less viability, actives largely listed as cytotoxic. HT-1080-NT fibrosarcoma viability, CellTiter-Glo ATP luminescence, 48 h. actives 1.6% (n = 360,000);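 also: NT is the 2HG producing partner of a matched IDH1 knockdown line; potency is read from the fitted curve at half-maximal effect; 0% = DMSO-treated cells and -100% = media-only wells without cells; nearly all actives have a fitted effect of over 55% in size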
#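 A 48-hour cytotoxicity screen used HT-1080-NT cells plated 2 hours before compound delivery. ATP-based CellTiter-Glo luminescence measured viability, normalized to DMSO and no-cell controls.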
# HT1080 IDH1KD tx = toxicity to HT-1080 IDH1 knockdown cells (counter line) | HT-1080 IDH1 knockdown viability, ATP luminescence, 48 h | Potency, µM (doses to about 46.1 µM), for inactives: at the highest dose activity, negative = toxicity, hits mostly cytotoxic | actives 2% (n = 360,000) | AID 686971;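 also: potency is read from the fitted curve at half-maximal effect; 0% = DMSO wells and -100% = cell-free medium wells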
#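 After a 2 h attachment period, IDH1KD HT-1080 cells took pin-transferred compound for 48 h at 37 °C; ATP-based luminescence after 10 min room-temperature reagent incubation reported viability.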
# Active calls of the source: *; ? = inconclusive; nt = no result given; [ ] = remark or other dose. This is a sample that favours compounds with a hit; in the whole collection about 19% have one here. Unless noted, calls follow the shape of the dose curve; as a rule, active = well fitted curve in the direction sought with a large enough effect; inconclusive = small, poorly fitted or top-dose-only effect, or another doubt; inactive = no such curve, though single readings can be large; an effect the other way counts as inactive or inconclusive. Unless noted, % is scaled to controls: 0 for no effect and ±100 for the full control effect.
SMILES,TDP1 cell noCPT,IL-1B inflam inh,DT40 TDP1 CPT,HT1080-NT tox,HT1080 IDH1KD tx
CN(CCc1cn[nH]c1)Cc1nc(Cc2ccccc2)no1,9%,-54*,14%,7%,11%
Cc1ccc(NC(=O)CSc2nc(N)cc(N)n2)cc1S(=O)(=O)N1CCOCC1,-12%,21,-3%,-7%,-5%
COc1ccc(N2CCN(c3ncnc4c3cnn4-c3ccc(C)c(Cl)c3)CC2)cc1,-12%,nt,-11%,nt,nt
CCN(CC)C(=O)C1=C(C)N(Cc2ccc(OC)cc2)C(=O)C(CC(=O)NCCN2CCOCC2)C1 (stereo unspecified),-8%,14,-4%,4%,-2%
Cc1cc(C)c(NC(=O)CN2C(=O)CC(C)S(=O)(=O)c3ccccc32)c(C)c1 (stereo unspecified),0%,-15,-12%,8%,3%
CCC(C)(C)c1nnc(NC(=O)C2CCN(C(=O)c3ccco3)CC2)s1,?,25,21µM*,4%,-2%
CC(=O)c1cccc(-n2nnnc2SCC(=O)Nc2ccccc2N2CCCCC2)c1,23µM*,-17,?,-21%,-25%
COC(=O)c1cnc(Oc2c(Cl)cc(N)cc2Cl)cc1C(F)(F)F,15µM*,nt,?,?,16µM*
Cc1ccc(OCCSc2nc3ccccc3n2CCC(=O)O)cc1,0%,0,-20%,-2%,0%
C=CCn1c(N(C)C)nc2c1c(=O)[nH]c(=O)n2C,-3%,-1,?,-3%,-2%
COCCNC(=O)C(=O)N/N=C/c1ccc(C(=O)OC)cc1,0%,-2,-4%,15%,12%
Cc1ccc(S(=O)(=O)N2CCCc3cc(NC(=O)c4c(F)cccc4F)ccc32)cc1,?,?,?,-1%,-7%
COc1cc(C2CC(=O)c3c([nH]c(C(=O)OC4CCCCC4)c3C)C2)cc(OC)c1OC (stereo unspecified),2.1µM*,nt,1.8µM*,nt,nt
Cc1ccc(S(=O)(=O)N(C)C)cc1NC(=S)NC1CCCC(C)C1C (stereo unspecified),?,-4,21µM*,1%,12%
CC1CCN(CCCNC(=O)Cn2ncc3c([nH]c4ccccc43)c2=O)CC1,14%,0,-3%,2%,16%
CCOC(=O)C1CCCN(C(=O)Cc2ccc(C)cc2)C1 (stereo unspecified),18µM*,6,?,15%,19%
COc1cccc(C(=O)NCC2(c3ccccc3)CCCC2)c1,15µM*,?,?,-20%,-22%
O=C(Nc1cc(Cl)ccc1Cl)C1Cc2ccccc2O/C1=N\O (stereo unspecified),-11%,?,-3%,3%,-12%
COc1cccc(NC(=O)C2CCCN2S(=O)(=O)c2ccc3c(c2)C(C)(C)C(=O)N3C)c1 (stereo unspecified),?,2,-18%,?,6%
CN1CCN(c2ncc3ncc(=O)n(CCc4ccccc4)c3n2)CC1,2%,nt,4%,nt,nt
Oc1c(Cl)cc(Cl)cc1CNc1ccc(Br)cn1,-21%,-85*,-28%,?,?
CC(C)C(NC(=O)c1ccccc1)C(=O)OCn1nnc2ccccc2c1=O (stereo unspecified),-18%,3,-24%,-2%[9.24 µM],1%
OC(C#Cc1ccccn1)c1cccs1 (stereo unspecified),16µM*,-95*,18µM*,?,?
O=C1NC2=C(C(=O)CCC2)C(c2ccc([N+](=O)[O-])cc2)N1 (stereo unspecified),-1%,4,-3%,13%,3%
COc1ccc(-c2cc(OC(=O)c3ccccc3Cl)c3c(C)oc(C)c3c(=O)c2)cc1OC,?,nt,23µM*,nt,nt
SMILES,TDP1 cell noCPT,IL-1B inflam inh,DT40 TDP1 CPT,HT1080-NT tox,HT1080 IDH1KD tx
CC1(C(=O)Nc2ccc3c(c2)OCO3)CCN1C(=O)Cc1cccs1 (stereo unspecified),?,-7,?,-5%,-2%
O=C(c1ccco1)N1CCN(Cc2cc(=O)c(OCc3ccc(F)cc3)co2)CC1,7%,-5,?,-2%,-1%
O=C(NCCc1ccccc1)C(=O)NCC(c1cccnc1)N1CCN(c2ccc(F)cc2)CC1 (stereo unspecified),10µM*,nt,15µM*,nt,nt
CC1CCCN(S(=O)(=O)c2ccc(C(=O)Nc3nnc(-c4ccccc4Cl)o3)cc2)C1 (stereo unspecified),6.5µM*,17,2.9µM*,-8%,?
COc1ccccc1C(C)NC(=O)Cc1ccc(S(=O)(=O)N2CCOCC2)s1 (stereo unspecified),?,11,-12%,4%,4%
CC(C)Oc1ccc(CNC(=O)c2ccc3c(c2)N(C)CCS3)cc1,?,?,?,-5%,0%
OCC[C@@H]1C[C@H](O)[C@@H](O)[C@]2(OCCc3cc(Cl)ccc32)O1,1%,-14,-14%,-1%,23%
OCc1cn(-c2ccccc2)nc1-c1ccc2c(c1)OCCO2,23µM*,-23,?,-7%,-15%
Cc1cc(N2CCCC2)nc2ccc(NC(=S)NCCCN3CCC(C)CC3)cc12,?,-140*,?,23µM*,23µM*
O=C(COc1ccccc1)Nc1ccc2nc(SCCOc3ccccc3)sc2c1,?,nt,-23%,nt,nt
CC(C)c1nnc(SCC(=O)N2CCN(C(=O)c3ccco3)CC2)n1N,-1%,8,2%,5%,-2%
CC(=O)Oc1ccc(C)cc1-n1nc2ccccc2n1,-8%,10,-21%,1%,-1%
COc1ccc(N2CCN(C(=O)[C@@H](NC(=O)c3ccccc3Cl)C(C)C)CC2)cc1,?,0,?,28%,-5%
Cc1ccc2nc(Cl)c(C3CC(c4cccs4)=NN3C(=O)CCCC(=O)O)cc2c1 (stereo unspecified),8.2µM*,29,-19%,0%,3%
COc1ccc2nc(Sc3c([N+](=O)[O-])nc(C)n3Cc3ccccc3)[nH]c2c1,23µM*,-80*,18µM*,?,21µM*
CCc1ccc(CNc2ccc3c(c2)ncn3CC)cc1,?,-57*,?,-1%,-3%
O=C(Nc1ccccc1N1CCOCC1)c1cc(-c2ccncc2)nc2ccccc12,12µM*,-7,12µM*,-26%,-26%
CCN(C[C@H]1N[C@@](Cc2ccccc2)(C(=O)OC)[C@H]2C(=O)N(Cc3ccccc3)C(=O)[C@@H]12)C(=O)Nc1ccc(F)cc1,16µM*,?,?,0%,-15%
O=C(/C=C/c1ccc(-c2cccc([N+](=O)[O-])c2)o1)N1CCOCC1,18µM*,-1,16µM*,-20%,-22%
